Out of some 350,000 compounds screened, about 6,000 (1.7%) were called active. Another 5% or so got no clear call; they are omitted. The sample holds actives, similar compounds and a random draw of the others, so the mix is not that of the screen. Cut-off read from the data, not from the text of the source: active = CPE inhibition above about 20% (passing the limit was not always enough); inconclusive = no clear call, values can overlap the other calls; tested in BHK-21 cells.
experiment: inhibitors of DENV2 cytopathic effect, primary screen, cell-based, plate reader, single concentration (AID 651640); settings: DENV2-infected cells, cytopathic effect rescue, at 9.99 µM, hits give high values;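 note: 0% = median of neutral control wells and 100% = median of positive control wells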

Row | Structure (SMILES) | CPE inhibition
1 | CCCNC(=O)[C@@H]1[C@@H](CO)[C@@H]2Cn3c(cccc3=O)[C@H]1N2C(=O)C1CC1 | -2.53% (inactive)
2 | COc1ccc([C@H]2N[C@]3(CCCN(Cc4ccco4)C3=O)[C@H]3C(=O)N(C)C(=O)[C@@H]23)cc1 | 91.3% (active)
3 | O=C(c1cccnc1)N(c1cc2sc(=O)oc2c2ccccc12)S(=O)(=O)c1ccccc1 | -6.54% (inactive)
4 | CCOC(=O)c1c(NC(=O)CSc2cn(CC)c3ccccc23)sc2c1CCC2 | 5.51% (inactive)
5 | CCCCCCNC(=O)O[C@]12C[C@@H](C(=O)OC)[C@@H](C(=O)OC)C[C@@]1(O)CN(S(=O)(=O)c1ccc(C)cc1)C2 | -1.36% (inactive)
6 | CCCNC(=O)C[C@H]1C[C@@H]2c3cc(NC(=O)COC)ccc3O[C@@H]2[C@@H](CO)O1 | -2.37% (inactive)
7 | O=C(C1CCCCC1)N1CC(=O)N2[C@H](CO)[C@H](c3ccc(Br)cc3)[C@H]2C1 | -9.75% (inactive)
8 | O=C(C[C@@H]1CC[C@H]2[C@@H](COC[C@@H](O)CN2C(=O)c2ccc3c(c2)OCO3)O1)NC1Cc2ccccc2C1 | 35.1% (active)
9 | CO[C@@H]1CN(C)C(=O)c2ccc(NC(=O)Nc3ccccc3)cc2OC[C@@H](C)N(C(=O)Nc2c(C)noc2C)C[C@@H]1C | -2.63% (inactive)
10 | COc1ccc(NC(=O)Nc2ccc3c(c2)C(=O)N([C@@H](C)CO)C[C@@H](C)[C@@H](CN(C)Cc2ccncc2)OCCCC[C@@H](C)O3)cc1 | -9.1% (inactive)
11 | Cc1ccc(S(=O)(=O)Nc2cccc3c2O[C@H](CN(C)CC2CCCCC2)[C@H](C)CN([C@H](C)CO)C3=O)cc1 | -0.201% (inactive)
12 | N#C[C@@H]1[C@H](c2ccc(C#Cc3cccc(F)c3)cc2)[C@@H](CO)N1C(=O)C1CCCC1 | 3.79% (inactive)
13 | Cc1ccc(-c2ccc(CN3C(C(C)C)C(=O)N(Cc4cn(CCC5OCCCO5)nn4)CCS3(=O)=O)cc2)cc1 (stereo unspecified) | 102% (active)
14 | CC/C=C/C(=O)N1CC2(CC(c3cccc(NC(=O)CC)c3)=NO2)C[C@H]1C(N)=O (stereo partly specified) | -7.83% (inactive)
15 | CCN(Cc1ccccc1)C(=O)CN1C(=S)NC(C)(C)CC1C (stereo unspecified) | 65.7% (active)
16 | O=C(CCNC(=O)c1ccc(Br)cc1)NCC(c1ccco1)N1CCCCC1 (stereo unspecified) | 81.5% (active)
17 | C[C@@H]1CN([C@@H](C)CO)S(=O)(=O)c2ccc(-c3ccccc3F)cc2O[C@H]1CN(C)Cc1cncnc1 | -7.02% (inactive)
18 | COc1ccccc1NC(=O)N[C@H]1C=C[C@@H](CC(=O)N[C@@H](C)c2ccccc2)O[C@@H]1CO | 20.2% (active)
19 | CCCN1[C@H](C(=O)N2CCOCC2)[C@@H](CO)[C@@H]2Cn3c(ccc(/C=C/c4ccccc4)c3=O)[C@@H]21 | 14.1% (inactive)
20 | C[C@H]1CN([C@@H](C)CO)C(=O)Cc2cc(NC(=O)Cc3ccccc3)ccc2O[C@@H]1CN(C)Cc1ccc(Cl)c(Cl)c1 | 11.1% (inactive)
21 | CCC(=O)N(C)C[C@@H]1Oc2cc(C#CCOC)ccc2S(=O)(=O)N([C@H](C)CO)C[C@H]1C | -10.5% (inactive)
22 | C[C@@H]1CN([C@@H](C)CO)C(=O)c2cccc(NC(=O)c3ccc(-c4nccs4)cc3)c2O[C@H]1CN(C)Cc1ccc(Cl)c(Cl)c1 | -8.98% (inactive)

Row | Structure (SMILES) | CPE inhibition
23 | O=C(Cc1ccccc1)N1C[C@H]2[C@@H](c3ccccc31)[C@H](CO)N2C(=O)C1CCOCC1 | 2% (inactive)
24 | CO[C@@H]1CN(C)C(=O)c2cc(NC(=O)Nc3cc(F)ccc3F)ccc2OC[C@H](C)N(C)C[C@@H]1C | -0.0135% (inactive)
25 | O=C(CCC(=O)c1ccccc1)NCc1cccc(C(F)(F)F)c1 | -5.25% (inactive)
26 | C[C@@H]1CCCCO[C@@H](CN(C)Cc2ccc(C(=O)O)cc2)[C@H](C)CN([C@@H](C)CO)C(=O)c2cc(NC(=O)Nc3ccc(C(F)(F)F)cc3)ccc2O1 | 17.1% (inactive)
27 | O=C(C[C@H]1C=C[C@H](NC(=O)c2cccc(F)c2)[C@@H](CO)O1)NCc1ccc(Oc2ccccc2)cc1 | -9.22% (inactive)
28 | CCOC(=O)C1=C(C)N(C[C@@H]2CC[C@@H](Cc3ccc(-c4ccccc4)cc3)O2)C(=O)NC1c1ccc([N+](=O)[O-])cc1 (stereo partly specified) | 49.3% (active)
29 | CO[C@@H]1CN(C)C(=O)c2ccc(NC(=O)C3CC3)cc2OC[C@H](C)N(C(C)=O)C[C@H]1C | 7.67% (inactive)
30 | COc1cc2c(=O)n(C)c3ccccc3c2cc1OC | 0.702% (inactive)
31 | COc1ccc(NC(=O)Nc2ccc3c(c2)C(=O)N([C@@H](C)CO)C[C@@H](C)[C@@H](CN(C)S(=O)(=O)c2ccc(C)cc2)OCCCC[C@H](C)O3)cc1 | -2.48% (inactive)
32 | CO[C@@H]1CN(C)C(=O)c2ccc(NS(C)(=O)=O)cc2OC[C@@H](C)N(C(=O)CC2CC2)C[C@@H]1C | -2.7% (inactive)
33 | COc1ccc(-c2ccc3c(c2)[C@H]2[C@H](CCN2C(=O)c2ccc4c(c2)OCO4)[C@@H](CO)N3)cc1 | -26.6% (inactive)
34 | COc1ccc(CN(C)C[C@H]2Oc3ccc(NC(=O)CCN4CCOCC4)cc3C(=O)N([C@@H](C)CO)C[C@H]2C)cc1 | 8.91% (inactive)
35 | COc1ccc(-c2ccc3c(c2)[C@H]2[C@H](CCN2S(=O)(=O)c2ccccc2F)[C@H](CO)N3)cc1 | -28.4% (inactive)
36 | CC(=O)NC(Cc1c[nH]c2ccccc12)C(=O)NCCc1ccccc1 (stereo unspecified) | -3% (inactive)
37 | Cc1cnc(CN(C)C(=O)CC2C(=O)NCCN2Cc2cccc(F)c2F)[nH]1 (stereo unspecified) | 20.8% (active)
38 | C[C@H](O)C#Cc1ccc([C@@H]2[C@@H](CO)N3CCCCN(C(=O)c4ccncc4)C[C@@H]23)cc1 | -16.7% (inactive)
39 | CCCOC(=O)c1c(NC(=O)c2cnn3c2NC(c2ccccc2)CC3C(F)(F)F)sc2c1CCCC2 (stereo unspecified) | 84.1% (active)
40 | COc1ccc(S(=O)(=O)N2C[C@H]3CON(C)[C@H]3C[C@H]2c2cccc(Br)c2)cc1 | -6.66% (inactive)
41 | CO[C@@H]1CN(C)C(=O)c2ccc(NS(=O)(=O)c3ccc(Cl)cc3)cc2OC[C@H](C)N(C(=O)NC(C)C)C[C@H]1C | 9.25% (inactive)
42 | C[C@H](CO)N1C[C@H](C)[C@H](CN(C)Cc2cncnc2)Oc2cc(-c3ccccc3F)ccc2S1(=O)=O | -2.27% (inactive)
43 | Cc1noc(C)c1NC(=O)Nc1ccc2c(c1)C(=O)N([C@H](C)CO)C[C@H](C)[C@H](CN(C)Cc1ccc(-c3ccccc3)cc1)O2 | 5.27% (inactive)
44 | O=C(OCc1ccccc1)N1CCC2CC1c1cc(N3CCN(S(=O)(=O)c4cc(Cl)cc(Cl)c4)CC3)ccc12 (stereo unspecified) | -5.76% (inactive)

Row | Structure (SMILES) | CPE inhibition
45 | O=C(c1cnc(Cl)c(Cl)c1)N1CCN(S(=O)(=O)c2ccc(F)cc2)CC1 | 1.53% (inactive)
46 | C[C@H]1CN([C@@H](C)CO)S(=O)(=O)c2ccc(C#Cc3ccccc3)cc2O[C@@H]1CN(C)C(=O)C1CC1 | 19.8% (inactive)
47 | CO[C@@H]1CN(C)C(=O)c2cc(NS(=O)(=O)c3cn(C)cn3)ccc2OC[C@@H](C)NC[C@H]1C | -0.807% (inactive)
48 | Cc1cc(C(=O)CCC(=O)NNC(=O)c2ccccc2O)c(C)s1 | -2.6% (inactive)
49 | COc1ccc(S(=O)(=O)Nc2ccc3c(c2)CC(=O)N([C@H](C)CO)C[C@H](C)[C@@H](CN(C)C(=O)NC(C)C)O3)cc1 | 21.3% (active)
50 | Cc1ccc(S(=O)(=O)N[C@H]2C=C[C@@H](CC(=O)NCCc3ccncc3)O[C@@H]2CO)cc1 | -2.51% (inactive)
51 | CC(=O)C1=C(C)N(Cc2ccccc2)C(=S)NC1c1cccc(Br)c1 (stereo unspecified) | -5.19% (inactive)
52 | C[C@@H]1CN([C@@H](C)CO)C(=O)c2cc(NC(=O)Nc3ccc(C(F)(F)F)cc3)ccc2O[C@@H](C)CCCCO[C@@H]1CN(C)C(=O)Nc1cccc2ccccc12 | -5.51% (inactive)
53 | CCC(=O)N1[C@@H](CO)[C@@H]2c3ccccc3N(C(=O)c3ccccc3F)C[C@@H]21 | 26.9% (active)
54 | COCCn1c(SCC(=O)Nc2ccc(F)cc2F)nc2c(c1=O)SCC2 | -1.37% (inactive)
55 | CO[C@@H]1CN(C)C(=O)c2cc(NC(=O)NC3CCCCC3)ccc2OC[C@H](C)N(CC2CC2)C[C@H]1C | 5.48% (inactive)
56 | CO[C@H]1CN(C)C(=O)c2cc(NC(=O)C3CC3)ccc2OC[C@@H](C)NC[C@H]1C | -4.67% (inactive)
57 | COc1ccc(-c2ccc(C3[C@@H]4CN(S(=O)(=O)c5cn(C)cn5)C[C@H]3N4)cc2)cc1 (stereo partly specified) | 1.06% (inactive)
58 | COc1cccc(NC(=O)N[C@@H]2CC[C@H](CC(=O)Nc3ccccc3)O[C@@H]2CO)c1 | 3.12% (inactive)
59 | O=C(C[C@@H]1C=C[C@@H](NS(=O)(=O)c2ccc(F)cc2)[C@@H](CO)O1)NCCN1CCCCC1 | -0.229% (inactive)
60 | CN1OC[C@@H]2CN(C(=O)C(C)(C)C)[C@H](c3ccc(-n4ccnc4)cc3)C[C@@H]21 | -4.59% (inactive)
61 | CN(C)C(=O)CCc1ccc2c3c([nH]c2c1)[C@]1(CCC2CCCC2)[C@@H](C(=O)N2CCOCC2)C[C@H](CC(=O)NCc2ccco2)C(=O)N1CC3 | -10.7% (inactive)
62 | COc1ccc(CNC(=O)C2CCCC2)cc1 | -2.88% (inactive)
63 | COc1ccc(NC(=O)C2(C)Cc3c(-c4cccc(NC(C)=O)c4)ccnc3O2)cc1 (stereo unspecified) | -2.95% (inactive)
64 | COc1ccc(NC(=O)Nc2ccc3c(c2)C(=O)N([C@@H](C)CO)C[C@@H](C)[C@@H](CN(C)C(=O)CCCN(C)C)OCCCC[C@@H](C)O3)cc1 | -1% (inactive)
65 | O=C(C[C@@H]1CC[C@@H]2[C@H](COC[C@H](O)CN2C(=O)Cc2ccccc2)O1)NC1CCC1 | 34.4% (active)
66 | C[C@@H]1CCCCO[C@@H](CN(C)C(=O)CCCN(C)C)[C@H](C)CN([C@@H](C)CO)C(=O)c2cc(NC(=O)Nc3ccccc3)ccc2O1 | -0.42% (inactive)

Reference: PubChem BioAssay AID651640 (Broad Institute, 2012)
